# Source: PubChem BioAssay (National Center for Advancing Translational Sciences (NCATS))
# D2 ag-1 = agonists of human D2 dopamine receptor. HEK293 T-REx D2 cells, calcium flux agonist mode. hit rate 0.53% among 340,000. P14416. activation, % at 2 µM;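 active = activation over 3 SD above normal in the single-dose calcium agonist read, cut at about 30% in these data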; note: 0% is about no effect
# Target sequence (P14416 whole entry, looked up): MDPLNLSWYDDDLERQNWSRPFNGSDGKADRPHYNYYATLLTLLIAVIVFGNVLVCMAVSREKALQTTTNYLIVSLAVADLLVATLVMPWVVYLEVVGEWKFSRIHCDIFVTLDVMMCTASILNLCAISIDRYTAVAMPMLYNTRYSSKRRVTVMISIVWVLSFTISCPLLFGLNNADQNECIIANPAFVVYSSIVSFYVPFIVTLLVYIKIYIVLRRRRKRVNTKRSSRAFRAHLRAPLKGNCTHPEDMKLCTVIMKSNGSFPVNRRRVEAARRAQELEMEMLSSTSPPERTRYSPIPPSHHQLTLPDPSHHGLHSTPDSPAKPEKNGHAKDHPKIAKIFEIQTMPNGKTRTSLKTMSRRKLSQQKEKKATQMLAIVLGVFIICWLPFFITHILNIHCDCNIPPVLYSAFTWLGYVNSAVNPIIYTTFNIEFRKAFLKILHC
#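 HEK293 Trex D2 cells, tetracycline-induced, o/n 30 C 5% CO2; no-wash Ca dye, RT 30–90 min; 10-cycle baseline, 23 nl cpd added, kinetic Ca read 180 s; agonist hits = positive Ca response.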
# D2 PAM-1 = positive allosteric modulators of human D2 dopamine receptor. HEK293 T-REx D2, calcium flux, EC20 dopamine potentiation. potentiation, % at 10 µM. AID 485347. hit rate 0.34% among 340,000;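 active = potentiation over 3 SD above the plate norm, cut at about 30% in these data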; note: 0% is about no effect
#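 Potentiation of an EC20 dopamine calcium response is measured in a force-coupled, tetracycline-inducible Hek293 Trex D2 line. Compound-only kinetic reads over 180 s flag agonists before dopamine addition.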
# D2 ag-2 = activates the human D2 dopamine receptor | DiscoveRx PathHunter D2 beta-arrestin, luminescence, 90 min; 100% = 57 uM dopamine signal | activation, % (concentration not given with the values) | hit rate 0.084% among 360,000; in the data active = activation above about 40%; inconclusive = between about 15% and that limit
#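 Agonist mode: compounds alone added to overnight-plated D2 PathHunter cells for 90 min at 37 C, with 57 uM final dopamine (EC100) defining full response. Beta-arrestin recruitment detected by chemiluminescent reagent, read after 1 h at ambient temperature.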
# D2 antag = antagonizes the human D2 dopamine receptor. P14416. inhibition, % at 10 µM. hit rate 2% among 340,000. HEK293 TREx D2 cells, calcium flux, dopamine EC80; in the data active = inhibition above about 30%; inactive = below that, where a call was filed; note: 0% is about no effect
#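 In this primary screen, negative modulation is detected by tracking calcium flux after an EC80 dopamine challenge in inducible HEK293 T-REx D2 cells preexposed to test compound for 180 s.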
# D2 PAM-2 = human D2 receptor positive allosteric modulation; AID 624464; DiscoveRx D2 beta-arrestin cells, luminescence, 90 min; 100% = 57 uM dopamine signal; hit rate 0.23% among 360,000; potentiation, % (concentration not given with the values); P14416; in the data active = potentiation above about 50%; inconclusive = mostly about 30% to 49%
#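 D2 cells co-treated with compound plus 50 nM dopamine (EC20) for 90 min at 37 deg C to detect potentiation. Beta-arrestin recruitment was read as enzyme-fragment luminescence after 1 h at ambient temperature. Full response was set by 57 uM dopamine.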
# D3 arrestin ag = activates human D3 dopamine receptor beta-arrestin recruitment; shares compounds with D2 ag-1; DiscoveRx D3 beta-arrestin cells, luminescence, 90 min; Potency, µM (top dose mostly 76.9 µM), without a hit: at the top dose activation, hits mostly activators; hit rate 4% among 2,300; AID 720506;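 note: potency is the fitted concentration of half-maximal effect; 100% = dopamine control response; nearly all actives have a fitted effect of over 70% in size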
# D2 ag-3 = counter-screen for D3 agonists: human D2 dopamine receptor agonism. DiscoveRx PathHunter D2 beta-arrestin, luminescence, 90 min; response scale: percent relative to full dopamine signal. Potency, µM (doses to about 76.9 µM), without a hit: at the top dose activation, usual class: activators. shares compounds with D2 ag-1. hit rate 5.9% among 2,300; note: potency is the fitted concentration of half-maximal effect; % of control where 0% means no effect; nearly all actives have a fitted effect of over 70% in size
# * = called active by the depositor; ? = inconclusive; . = no result given. A selection: hits, their analogues and other compounds. The true share with any hit is near 2.4%. Unless noted, calls come from the whole dose curve; as a rule, active = well fitted activation curve with a large enough effect; inconclusive = small, poorly fitted or top-dose-only effect; inactive = flat fitted curve, though single readings scatter.
SMILES,D2 ag-1,D2 PAM-1,D2 ag-2,D2 antag,D2 PAM-2,D3 arrestin ag,D2 ag-3
COc1cc(CC(=O)OCC(=O)NC(C)c2ccccc2)cc(OC)c1OC (stereo not given),.,.,1,.,15,.,.
COc1cccc(Nc2sc(C(=O)c3ccc(F)cc3)c(N)c2C(=O)NCc2ccc(C)cc2)c1,1,0,.,.,.,.,.
Cc1cc(-c2ccc(C)c(S(=O)(=O)NCCCN3CCN(c4ccccc4)CC3)c2)on1,72*,-28,11,73*,-8,?,?
Cc1ccc(OCC(O)CN2CCN(c3ccccn3)CC2)c(C)c1 (stereo not given),71*,-27,?,64*,21,?,?
CCC12CN3CC(CC)(CN(C1)C3c1cc(Br)ccc1OC)C2=O (stereo not given),1,20,.,.,.,.,.
Cc1noc(C)c1COc1ccc(C(=O)N(C)CCOc2ccccc2)cc1,0,-26,12,-22,-2,-8%,6%
O=C(NCCS(=O)(=O)N1CCN(c2ccc(F)cc2)CC1)c1cccc(C(F)(F)F)c1,0,12,.,.,.,.,.
Cc1c2c(nc3c(C)cccc13)OC(C)C2 (stereo not given),23,5,0,26,0,4%,12%
CCOc1ccc(C(=O)CN2C(=O)NC3(CCCCCC3)C2=O)cc1,0,5,-5,-2,1,.,.
Cc1ccccc1N1CCN(Cc2cc3c(cc2[N+](=O)[O-])OCO3)CC1,0,0,5,-20,-41,.,.
O=C(NCc1ccco1)c1cccc(C(F)(F)F)c1,2,0,-6,-7,-2,.,.
O=C(Nn1cnnc1)c1ccncc1,0,-4,-2,9,-2,-7%,-2%
COc1ccccc1C1CCN(Cc2ccc(Cl)cc2Cl)CC1,1,1,3,24,-36,.,.
CCN(CC)S(=O)(=O)c1ccc(NC(=O)[C@H](CSCc2ccccc2)N2Cc3ccccc3C2=O)cc1,-1,-13,.,.,.,.,.
CCc1nc2ccc(C(=O)NCCCN3CCN(c4ccccc4F)CC3)cc2nc1CC,17,-20,6,88*,-20,24%,16%
Nc1nonc1-n1nnc(C(=O)N/N=C/c2ccc3c(c2)OCO3)c1-c1ccccc1,16,21,0,39*,-3,?,-1%
N#CC(C(=O)OCc1ccccc1)c1nc2ccccc2nc1N1CCOCC1 (stereo not given),5,8,-8,24,-5,-25%,-7%
O=c1cc(CSc2ncn[nH]2)[nH]c2c(Cl)cccc12,-1,11,.,.,.,.,.
C=C(C)CN1C(=O)C(=O)N(CC(=C)C)C1=O,90*,-12,-4,-17,-5,-8%,-3%
Nc1nonc1-n1nnc(C(=O)N/N=C/c2ccc(Br)cc2)c1-c1ccc2c(c1)OCO2,12,18,-5,41*,3,4%,7%
O=c1c2ccccc2[nH]c(=S)n1CCCN1CCN(c2ccccc2F)CC1,71*,-29,?,81*,-12,14%,26%
CCOC(=O)Nc1ccc(S(=O)(=O)Nc2nccc(C)n2)cc1,50*,-27,1,-11,-9,-7%,-1%
Cc1c(Cl)cccc1NC(=O)Cn1nc(C(F)(F)F)c2c1CCC2,0,-4,.,.,.,.,.
O=S1(=O)c2ccccc2N(Cc2ccccc2Cl)c2ccccc21,-2,16,.,.,.,.,.
CCOc1cc(C#N)c(NC(=O)Cn2nnc(-c3ccc(C)cc3)n2)cc1OCC,0,9,.,.,.,.,.
SMILES,D2 ag-1,D2 PAM-1,D2 ag-2,D2 antag,D2 PAM-2,D3 arrestin ag,D2 ag-3
CCOc1ccccc1C(=O)NCC(=O)NNC(=O)CN(C)S(=O)(=O)c1ccc(Cl)cc1,.,.,?,.,-10,?,?
Cc1c(OCc2nn[nH]n2)ccc2c(-c3ccccc3)cc(=O)oc12,0,11,-2,-7,-2,.,.
COc1ccc(CN2C(=O)N(c3ccc(F)cc3)C(=O)C2CC(=O)Nc2cc(OC)cc(OC)c2)cc1 (stereo not given),0,7,.,.,.,.,.
O=C1CN(C(=O)COc2ccc(F)cc2Cl)c2ccccc2N1,0,2,0,15,6,.,.
NC(=S)N=Nc1c(O)n(Cc2ccc(F)cc2)c2ccccc12,0,-1,-1,19,-4,.,.
CC(=O)c1ccc(S(=O)(=O)N2CCCC(N(C)CCc3ccccn3)C2)cc1 (stereo not given),55*,-19,-4,-13,-16,-11%,-1%
CN(CC(=O)NNC(=O)CNC(=O)c1cccs1)S(=O)(=O)c1ccc(Cl)cc1,42*,-4,2,10,-28,-5%,5%
COc1cccc(C(=O)NNC(=S)NC2CCCCC2)c1,56*,-20,-8,31*,-29,-4%,-5%
Cc1cccc(C(=O)N2CCCC(N3CCN(c4cccc(Cl)c4)CC3)C2)n1 (stereo not given),0,3,1,4,-20,.,.
CN(c1ccc(C(=O)NCc2ccccn2)cc1)S(=O)(=O)c1ccc(Cl)cc1,0,2,-2,-3,-9,.,.
CCOC(=O)C1CCN(Cc2cn(C)nc2-c2ccc(Oc3ccccc3)cc2)CC1,18,-8,5,20,-5,-12%,9%
COCCn1c(CNC(=O)c2cccc(N(C)C)c2)nc2cccnc21,-2,-1,.,.,.,.,.
CCOc1ccccc1CN1CCc2nc(Nc3ccc4c(c3)OCCO4)ncc2C1,1,-3,.,.,.,.,.
CCC1(CC)NC(=O)N(CC(=O)OCC(=O)Nc2ccc(OC(F)(F)F)cc2)C1=O,1,6,0,61*,-3,-1%,-2%
CCN(C(=O)COC(=O)CCCOc1ccccc1)c1c(N)n(Cc2ccccc2)c(=O)[nH]c1=O,0,-26,0,-28,-1,-3%,-6%
CCCOc1ccc(C(=O)NNC(=S)NC(=O)c2ccco2)cc1,34*,-4,-9,15,-13,-6%,-9%
Clc1ccc(OCCCCCN2CCCC2)c(Br)c1,3,-44,1,-7,-25,.,.
CN(CCOc1cccc2ccccc12)Cc1ccccc1,.,-29,?,.,0,8%,16%
Cc1ccc(C(=O)N2CCCC(CCC(=O)N3CCN(c4ccccn4)CC3)C2)cc1C (stereo not given),2,5,-3,1,-5,.,.
O=c1c2[nH]c3ccccc3c2nc(SCc2cccc(F)c2)n1-c1ccccc1,-1,-2,.,.,.,.,.
Cc1cccc(C(=O)NCC(=O)N2CC=C(c3ccccc3)CC2)c1,0,-5,1,0,1,-1%,-1%
CCOc1cc(N2CCOCC2)c(OCC)cc1NC(=O)CSc1ncccn1,-1,12,3,-9,1,.,.
